# Results from PubChem BioAssay AID504834 (National Center for Advancing Translational Sciences (NCATS), 2011).
# About 22,000 (6.9%) of roughly 320,000 compounds were called active. About 27% were inconclusive and are not listed. This excerpt belongs to a sample that is enriched for actives. Values without a mark were called inactive. Calls come from the whole dose curve; as a rule, active = well fitted inhibition curve with a large enough effect; inconclusive = small, poorly fitted or top-dose-only effect, or another doubt; inactive = no such curve, though single readings can be large or run the other way.
# Assay: Primary qHTS for delayed death inhibitors of the malarial parasite plastid, 96 hour incubation
# Conditions: P. falciparum luciferase reporter growth; series mostly up to 28.7 µM; activity change, negative = inhibition: at the top concentration
# Description: The goal of this screen is to discover new antimalarial compounds that act by inhibiting the development of the apicoplast in the malarial parasite Plasmodium falciparum. The biochemical processes that make this organelle essential for erythrocytic stage parasites are not well understood. However, antibiotics such as azithromycin and tetracycline, which target the apicoplast translational machinery, have a potent antimalarial effect.
# We have developed a cell-based assay that measures parasite growth based on the expression of an integrated copy of a firefly luciferase reporter. To detect small molecules that cause this "delayed death" phenotype, erythrocytes infected with the luciferase-expressing parasites were incubated with compounds for either one or two generations, corresponding to 48 and 96 hours, respectively. Compounds that inhibit parasite growth in the second generation, but not the first, should be enriched in antimalarials that target the apicoplast. Growth inhibition is detected by a decrease in luciferase activity.
# Assay Provider: David Fidock and Eric Ekland, Columbia University
# Keywords: NIH Roadmap, MLPCN, MLI, MLSMR, qHTS, NCGC, qHTS, malaria, luciferase, viability
# Four microliters of infected erythrocytes (2% hematocrit, 0.05% parasitemia final concentration) in culture medium were dispensed and the plates incubated for 96 hours at 37 C in 5% CO2. Two microliters of luciferase detection reagent was added and luminescence was detected by a ViewLux (PerkinElmer) reader.
# % is set by controls: 0 for no effect and ±100 for the full control effect; potency is the fitted concentration of half-maximal effect.
SMILES,Potency,"activity change, negative = inhibition [%]"
FC(F)(F)c1ccnc(Oc2ccc(C3=NCCS3)cc2)c1,–,335
COc1ccc(/C=C(/NC(=O)c2ccco2)C(=O)Nc2ccc(C(C)=O)cc2)cc1,–,32.6
Cn1c(CNC(=O)c2ccco2)nnc1SCC(=O)N1CCN(c2ccccc2)CC1,–,-1.11
CCCOc1cccc(C(=O)Nc2nnn(CCC)n2)c1,4.65 µM (active),–
CCN(C(=O)CSc1nc(N)cc(=O)[nH]1)C1CCS(=O)(=O)C1 (configuration not stated),–,18.9
O=S(=O)(/C=C/c1ccccc1)N1CCNCC1,–,-0.204
O=C(OCc1ccccc1)c1ccc(O)cc1,–,17.2
Cc1cc(S(=O)(=O)N2CCOCC2)ccc1OCC(=O)N1CCOCC1,–,9.58
COc1ccc(Cn2c(-c3ccc(Cl)cc3)c[n+]3ccccc23)cc1,0.117 µM (active),–
CCOC(=O)c1cn(Cc2cccc(C)c2)nn1,–,-7.81
O=C(O)C1CCCN(S(=O)(=O)c2cccc3cccnc23)C1 (configuration not stated),2.08 µM (active),–
Cc1cc(C)n(-c2ccc(NC(=O)C3CCCCN3C(=O)c3cccs3)cc2)n1 (configuration not stated),–,33.4
COc1cccc(C(=O)N/N=C(\C)c2cccc(NC(=O)c3ccc(F)cc3)c2)c1OC,–,42.8
O=C(N1CCOCC1)N(Cc1ccccc1)c1ccccn1,–,2.7
CC(=O)Nc1ccc(NC(=O)C(NS(=O)(=O)c2ccc3c(c2)OCCO3)C(C)C)cc1 (configuration not stated),–,2.53
CN1CCN(C(=O)c2ccccc2NC(=O)COc2ccccc2Cl)CC1,–,-4.76
Cn1nc(-c2ccccc2)c2cc([N+](=O)[O-])ccc21,9.28 µM (active),–
Cn1ccsc1=NC(=O)c1cc(S(=O)(=O)N2CCOCC2)ccc1Cl,–,-14.7
COc1ccc(CNC(=O)CN2C(=O)NC3(CCCc4sccc43)C2=O)cc1 (configuration not stated),–,-17.9
O=C(NCCc1ccc(C(F)(F)F)cc1)c1ccc2c(c1)OCO2,–,17.6
Cc1ccc(-c2nnc(C)c(N3CC(C)OC(C)C3)n2)cc1 (configuration not stated),–,-3.59
CCOC(=O)N1CCN(C(=S)Nc2ccc(C)cc2C)CC1,–,0
COc1ccc(N(CC(=O)Nc2ccc(F)c(F)c2)S(=O)(=O)c2c(C)[nH]c(=O)[nH]c2=O)cc1,–,15.3
COc1ccc(Cc2nnc(SCC(=O)Nc3ccc(C)c(Cl)c3)[nH]c2=O)cc1,–,1.8
Cc1ccc(S(=O)(=O)N2CCOCC2)cc1NC(=O)COC(=O)c1cnccn1,–,29.9
Cc1ccc(NC(=O)c2cc3ccccc3o2)cc1,–,15.5

SMILES,Potency,"activity change, negative = inhibition [%]"
Cc1ccc(SCC(=O)NNC(=O)c2ccc(S(C)(=O)=O)cc2)cc1,–,48.6
COc1cccc(-c2nnc(NC(=O)c3ccc(S(=O)(=O)N(CC(C)C)CC(C)C)cc3)o2)c1,1.65 µM (active),–
CSC1=N/C(=C\c2ccc3c(c2)OCO3)C(=O)S1,–,-18.9
Cn1c(=O)c2c(nc(N3CCCCCC3)n2CC(=O)c2ccc(Br)cc2)n(C)c1=O,–,23.4
Cc1ccc(S(=O)(=O)N(CC(=O)Nc2cccnc2)c2ccc(Br)cc2)cc1,–,-25.1
O=C(N/N=C\C1CC=CCC1)c1ccc(Br)o1 (configuration not stated),–,2.65
c1ccc(-c2cc3c(NCC4COc5ccccc5O4)ncnc3s2)cc1 (configuration not stated),10.4 µM (active),–
O=C(Nc1cccc(F)c1)NC1CCCc2ccccc21 (configuration not stated),–,-14.7
CC(C)(C)OC(=O)N1CCC(NC(=O)c2[nH]cnc2C(=O)N[C@@H](Cc2ccccc2)C(=O)OCc2ccccc2)CC1,1.47 µM (active),–
CC1CCCCN1C(=O)Cn1c(=O)oc2cc(S(=O)(=O)N3CCCCC3)ccc21 (configuration not stated),–,-24
O=C(CNC(=O)OCc1ccccc1)NC1CCCCNC1=O (configuration not stated),–,54.3
Cc1ccc(-n2c(C)nnc2SCC(=O)NC2CC2)cc1,–,11.5
CC(C)c1nc(SCC(=O)Nc2cccc(C(=O)O)c2)c2c3c(sc2n1)CCCC3,–,39.3
O=C(Nn1cnc2ccccc2c1=O)c1ccc(F)cc1Cl,11.7 µM (active),–
O=c1[nH]n(-c2cccc(Cl)c2)c2ncccc12,–,40.9
COc1ccc(C(=O)NC2CC(C)(C)NC(C)(C)C2)cc1OC,–,0
CCCC(=O)Nc1ncnc2c1ncn2[C@@H]1O[C@@H]2OP(=O)(O)OC[C@H]2[C@H]1OC(=O)CCC,–,4.15
Cn1c(-c2sccc2OCc2cccc(C(F)(F)F)c2)n[nH]c1=S,14.7 µM (active),–
CC(OC(=O)/C=C/c1ccccc1)C(=O)NC1CCCCC1C (configuration not stated),–,-13.5
O=C(NNC(=O)c1cc(S(=O)(=O)N2CCCCC2)ccc1Cl)c1ccccc1O,–,-25.4
COc1cccc(C(C(=O)NC2CCCC2)N(C(=O)c2ccco2)c2cccc(C(C)=O)c2)c1OC (configuration not stated),–,-24.7
Cc1cccc(NC(=O)c2cc([N+](=O)[O-])ccc2N2CCN(C)CC2)c1,–,0
COc1ccc(S(=O)(=O)N2CCOCC2)cc1NC(=O)CSc1cc(C)ccc1C,7.38 µM (active),–
CCOC(=O)c1c(NC(=S)NC(=O)/C=C/c2cccs2)sc(C)c1C,–,0
CC(=O)Nc1ccc(OCC(O)CN2CCN(c3ccccc3Cl)CC2)cc1 (configuration not stated),3.7 µM (active),–
O=C(N/N=C/c1ccc2c(c1)OCO2)c1ccc(Cn2cc([N+](=O)[O-])cn2)o1,–,-6.78
